# Assay results published in PubChem BioAssay (EPA / NIEHS).
# Inconclusive results are not listed. Active and inactive are the calls of the source. How the source made its calls: active means hit-call score of the fitted dose curve at least 0.9, where 1 is the maximum; inconclusive means response in the unintended direction; inactive means score below 0.9.
# Assays:
# [1] = biological target: rat Opioid Receptor, Non-selective Sodium (Na+) Binding, Oprm1 (gene 25601) (UniProt P33535); assay: NVS_GPCR_rOpiate_NonSelectiveNa: NovaScreen (NVS) G Protein-Coupled Receptor Assay for rat Opioid Receptor, Non-selective Sodium (Na+) Binding (AID 2283311)
# Sequence of rat Opioid Receptor, Non-selective Sodium (Na+) Binding, Oprm1 (gene 25601) (P33535 whole entry, looked up): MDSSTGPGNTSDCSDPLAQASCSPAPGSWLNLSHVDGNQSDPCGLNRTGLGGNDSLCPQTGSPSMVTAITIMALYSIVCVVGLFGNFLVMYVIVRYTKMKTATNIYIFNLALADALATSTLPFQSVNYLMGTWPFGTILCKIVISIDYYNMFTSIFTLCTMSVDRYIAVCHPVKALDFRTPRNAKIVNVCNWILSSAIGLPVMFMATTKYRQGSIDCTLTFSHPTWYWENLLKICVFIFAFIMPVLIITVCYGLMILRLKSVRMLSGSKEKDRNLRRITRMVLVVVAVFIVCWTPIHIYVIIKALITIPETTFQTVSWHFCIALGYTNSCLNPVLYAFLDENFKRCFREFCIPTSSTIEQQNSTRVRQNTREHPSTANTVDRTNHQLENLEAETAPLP
# In short: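 Filtration radioligand binding on rat forebrain membrane preparations, read 1.5 h after dosing. Single-concentration 25 µM primary screen in duplicate, followed by singleton concentration series to 50 µM max for actives; DMSO baseline.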
# [2] = biological target: rat Serotonin, 5-Hydroxytryptamine Receptor (5HT), Non-Selective Binding, Htr1a (gene 24473) (UniProt P19327); assay: NVS_GPCR_r5HT_NonSelective: NovaScreen (NVS) G Protein-Coupled Receptor Assay for rat Serotonin, 5-Hydroxytryptamine Receptor (5HT), Non-Selective Binding (AID 2283295)
# Sequence of rat Serotonin, 5-Hydroxytryptamine Receptor (5HT), Non-Selective Binding, Htr1a (gene 24473) (P19327 whole entry, looked up): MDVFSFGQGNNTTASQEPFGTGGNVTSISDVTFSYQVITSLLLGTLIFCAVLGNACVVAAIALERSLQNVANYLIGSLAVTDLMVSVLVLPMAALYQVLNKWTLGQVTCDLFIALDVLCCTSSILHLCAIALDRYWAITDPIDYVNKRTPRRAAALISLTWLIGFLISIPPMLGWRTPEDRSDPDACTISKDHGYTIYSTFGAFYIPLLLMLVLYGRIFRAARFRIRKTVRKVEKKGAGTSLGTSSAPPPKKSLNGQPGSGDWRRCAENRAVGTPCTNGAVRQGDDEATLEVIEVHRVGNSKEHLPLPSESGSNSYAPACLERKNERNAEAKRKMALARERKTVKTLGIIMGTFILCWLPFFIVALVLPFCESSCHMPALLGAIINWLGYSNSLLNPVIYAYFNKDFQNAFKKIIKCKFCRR
# In short: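 Rat cortex membrane preparation incubated 1 h with radioligand and test chemical; bound radioactivity counted after filtration. Screening began in duplicate at 25 uM with concentration-series follow-up; fitting relative to DMSO.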
# [3] = biological target: rat Adrenergic, Alpha 1A Receptor (Adra1A), Adra1a (gene 29412) (UniProt P43140); assay: NVS_GPCR_rAdra1A: NovaScreen (NVS) G Protein-Coupled Receptor Assay for rat Adrenergic, Alpha 1A Receptor (Adra1A) (AID 2283296)
# In short: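 Filter radiodetection after 1 h competitive binding on CEC-pretreated rat cortical membranes. Duplicate single-point screening at 25 uM; active chemicals retested across concentration series.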
# [4] = biological target: rat Neurokinin-1 Receptor (NK1), Tacr1 (gene 24807) (UniProt P14600); assay: NVS_GPCR_rNK1: NovaScreen (NVS) G Protein-Coupled Receptor Assay for rat Neurokinin-1 Receptor (NK1) (AID 2283309)
# Sequence of rat Neurokinin-1 Receptor (NK1), Tacr1 (gene 24807) (P14600 whole entry, looked up): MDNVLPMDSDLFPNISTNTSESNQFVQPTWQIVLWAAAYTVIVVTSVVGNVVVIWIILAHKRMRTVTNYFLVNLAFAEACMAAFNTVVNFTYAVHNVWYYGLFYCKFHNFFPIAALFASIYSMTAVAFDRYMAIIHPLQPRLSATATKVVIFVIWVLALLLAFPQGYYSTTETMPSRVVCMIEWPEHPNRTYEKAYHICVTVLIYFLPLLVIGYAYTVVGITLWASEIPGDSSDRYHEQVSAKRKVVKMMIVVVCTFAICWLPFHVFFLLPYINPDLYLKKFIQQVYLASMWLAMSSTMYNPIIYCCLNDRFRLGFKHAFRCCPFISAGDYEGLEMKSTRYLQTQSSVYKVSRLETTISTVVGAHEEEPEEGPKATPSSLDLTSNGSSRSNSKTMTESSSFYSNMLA
# In short: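 Competitive radioligand binding to NK1 in rat submaxillary membranes, 1 h incubation, filtration and scintillation read-out. Compounds first screened at 25 uM in duplicate, then concentration-response for actives; signal loss relative to DMSO.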
# [5] = biological target: rat Neonicotinoid receptor (NNR), Chrna7 (gene 25302) (UniProt Q05941); assay: NVS_LGIC_rNNR_BungSens: NovaScreen (NVS) Ligand-Gated Ion Channel Assay for rat Neonicotinoid receptor (NNR) (AID 2283315)
# In short: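 Rat cortical membrane preparation incubated 2.5 h with tritiated or iodinated radioligand and test chemical. Bound radioactivity was filtered and counted by scintillation, and displacement was analysed against DMSO.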
# [6] = biological target: human Neonicotinoid receptor (NNR), CHRNA2 (gene 1135) (UniProt Q15822); assay: NVS_LGIC_hNNR_NBungSens: NovaScreen (NVS) Ligand-Gated Ion Channel Assay for human Neonicotinoid receptor (NNR) (AID 2283313)
# Sequence of human Neonicotinoid receptor (NNR), CHRNA2 (gene 1135) (Q15822 whole entry, looked up): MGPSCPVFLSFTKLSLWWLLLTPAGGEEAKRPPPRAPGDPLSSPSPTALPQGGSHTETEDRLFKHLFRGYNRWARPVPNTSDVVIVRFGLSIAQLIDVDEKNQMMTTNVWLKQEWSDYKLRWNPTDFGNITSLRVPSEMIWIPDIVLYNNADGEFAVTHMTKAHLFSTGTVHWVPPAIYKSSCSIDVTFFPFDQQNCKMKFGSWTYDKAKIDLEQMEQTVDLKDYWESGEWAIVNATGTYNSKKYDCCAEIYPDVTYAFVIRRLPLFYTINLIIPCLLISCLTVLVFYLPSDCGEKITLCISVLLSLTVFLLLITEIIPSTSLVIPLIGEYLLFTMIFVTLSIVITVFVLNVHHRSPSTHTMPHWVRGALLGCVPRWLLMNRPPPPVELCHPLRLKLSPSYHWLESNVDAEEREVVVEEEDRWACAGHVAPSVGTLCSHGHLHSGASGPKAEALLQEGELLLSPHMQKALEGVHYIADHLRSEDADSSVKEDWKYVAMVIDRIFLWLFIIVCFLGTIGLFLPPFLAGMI
# In short: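 Compounds first screened in duplicate at 25 uM, then actives re-tested in single-replicate dose series up to 50 uM. Binding measured as displacement of specific radioligand from neuroblastoma membrane receptors after 2 h, scintillation read on filters.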
# [7] = biological target: rat Neurokinin-3 Receptor (NK3), Tacr3 (gene 24808) (UniProt P16177); assay: NVS_GPCR_rNK3: NovaScreen (NVS) G Protein-Coupled Receptor Assay for rat Neurokinin-3 Receptor (NK3) (AID 2283310)
# In short: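 Filter-based radioligand displacement on rat cortex membrane preparations, read by scintillation 2 h post-dose. Chemicals first tested in duplicate at 25 uM; actives followed up in concentration series with a 50 uM maximum.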
# [8] = biological target: mouse Cholecystokinin, CCK2 Receptor (CCKB), Cckbr (gene 12426) (UniProt P56481); assay: NVS_GPCR_mCKKBCentral: NovaScreen (NVS) G Protein-Coupled Receptor Assay for mouse Cholecystokinin, CCK2 Receptor (CCKB) (AID 2283293)
# In short: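 Mouse forebrain membrane preparation incubated 2 h with chemical and radioligand; bound radioactivity counted after filtration. Single-concentration duplicate screen at 25 uM, then concentration series to 50 uM max for hits, DMSO as baseline.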
# [9] = biological target: guinea pig Serotonin, 5-Hydroxytryptamine Receptor 4 (5HT4), HTR4 (gene 100135548) (UniProt O70528); assay: NVS_GPCR_g5HT4: NovaScreen (NVS) G Protein-Coupled Receptor Assay for guinea pig Serotonin, 5-Hydroxytryptamine Receptor 4 (5HT4) (AID 2283294)
# Sequence of guinea pig Serotonin, 5-Hydroxytryptamine Receptor 4 (5HT4), HTR4 (gene 100135548) (O70528 whole entry, looked up): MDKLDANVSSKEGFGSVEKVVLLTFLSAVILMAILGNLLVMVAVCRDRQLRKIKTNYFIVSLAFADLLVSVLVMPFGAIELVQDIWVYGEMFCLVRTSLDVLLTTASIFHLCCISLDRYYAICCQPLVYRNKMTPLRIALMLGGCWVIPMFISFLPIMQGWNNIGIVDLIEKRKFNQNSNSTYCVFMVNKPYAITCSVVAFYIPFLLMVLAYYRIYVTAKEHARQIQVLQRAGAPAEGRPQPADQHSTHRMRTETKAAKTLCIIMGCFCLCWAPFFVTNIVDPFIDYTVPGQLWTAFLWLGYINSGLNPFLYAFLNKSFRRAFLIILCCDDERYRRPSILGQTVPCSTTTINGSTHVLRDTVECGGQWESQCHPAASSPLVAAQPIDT
# In short: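 Compounds first screened in duplicate at 25 uM, actives followed up in concentration series. Binding measured as displacement of specific radioligand from guinea pig striatal membranes, 1 h, filter-based scintillation read-out versus DMSO baseline.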
# [10] = system: rat Adrenergic, Alpha 1B Receptor (Adra1B), gene 24173; assay: NVS_GPCR_rAdra1B: NovaScreen (NVS) G Protein-Coupled Receptor Assay for rat Adrenergic, Alpha 1B Receptor (Adra1B) (AID 2283297)
# In short: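 Filter-binding radioligand competition on membranes from rat liver, read after 1 h by scintillation counting. Single-concentration duplicate screen at 25 uM, followed by concentration-response on actives, normalised to DMSO.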
# [11] = biological target: rat Adrenergic Receptor, Beta (Adrb), Non-selective Binding, Adrb1 (gene 24925) (UniProt P18090); assay: NVS_GPCR_rAdrb_NonSelective: NovaScreen (NVS) G Protein-Coupled Receptor Assay for rat Adrenergic Receptor, Beta (Adrb), Non-selective Binding (AID 2283298)
# In short: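 Rat cortical membranes incubated 1 h with beta-adrenergic radioligand and test chemical; bound ligand measured by filtration and scintillation counting. Screen at 25 uM duplicate, then concentration series with 50 uM maximum; loss of signal versus DMSO.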
# [12] = biological target: rat Adrenergic Receptor, Alpha 2 (Adra2), Non-selective Binding, Adra2a (gene 25083) (UniProt P22909); assay: NVS_GPCR_rAdra2_NonSelective: NovaScreen (NVS) G Protein-Coupled Receptor Assay for rat Adrenergic Receptor, Alpha 2 (Adra2), Non-selective Binding (AID 2283299)
# Sequence of rat Adrenergic Receptor, Alpha 2 (Adra2), Non-selective Binding, Adra2a (gene 25083) (P22909 whole entry, looked up): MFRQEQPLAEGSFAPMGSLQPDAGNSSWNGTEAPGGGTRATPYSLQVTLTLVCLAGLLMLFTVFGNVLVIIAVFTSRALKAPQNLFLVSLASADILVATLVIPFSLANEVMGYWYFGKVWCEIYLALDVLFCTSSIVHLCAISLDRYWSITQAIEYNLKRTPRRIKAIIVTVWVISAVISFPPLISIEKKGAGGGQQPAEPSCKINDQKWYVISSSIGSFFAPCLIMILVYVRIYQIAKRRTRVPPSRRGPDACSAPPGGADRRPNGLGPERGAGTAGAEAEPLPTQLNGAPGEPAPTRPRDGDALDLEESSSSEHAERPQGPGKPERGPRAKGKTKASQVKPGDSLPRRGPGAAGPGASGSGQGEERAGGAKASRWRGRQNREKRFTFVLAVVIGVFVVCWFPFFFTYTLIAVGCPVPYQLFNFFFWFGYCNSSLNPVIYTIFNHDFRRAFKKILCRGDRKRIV
# In short: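 Filter-based scintillation counting of radioligand binding to rat cortical membrane receptors, measured 1.25 hours post-dosing; loss of signal versus DMSO indicates displacement. Initial single-concentration duplicate at 25 uM, then concentration series.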
# [13] = biological target: Metabotropic glutamate receptor 1 (Rattus norvegicus) (UniProt P23385); assay: NVS_GPCR_rmMGluR1: NovaScreen (NVS) G Protein-Coupled Receptor Assay for rat Glutamate Metabotropic Receptor 1 (MGluR1) (AID 2283305)
# In short: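 Binding to native receptor from rat cerebellum extract, measured as displacement of a radioligand (scintillation counting, filter separation) after 1 hour. Compounds tested at 25 uM in duplicate, then titrated to a 50 uM maximum.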
# [14] = biological target: Adra2b (gene 24174) (UniProt P19328); assay: NVS_GPCR_rmAdra2B: NovaScreen (NVS) G Protein-Coupled Receptor Assay for hybird cells Adrenergic, Alpha 2B Receptor (Adra2B) (AID 2283306)
# Sequence of Adra2b (gene 24174) (P19328 whole entry, looked up): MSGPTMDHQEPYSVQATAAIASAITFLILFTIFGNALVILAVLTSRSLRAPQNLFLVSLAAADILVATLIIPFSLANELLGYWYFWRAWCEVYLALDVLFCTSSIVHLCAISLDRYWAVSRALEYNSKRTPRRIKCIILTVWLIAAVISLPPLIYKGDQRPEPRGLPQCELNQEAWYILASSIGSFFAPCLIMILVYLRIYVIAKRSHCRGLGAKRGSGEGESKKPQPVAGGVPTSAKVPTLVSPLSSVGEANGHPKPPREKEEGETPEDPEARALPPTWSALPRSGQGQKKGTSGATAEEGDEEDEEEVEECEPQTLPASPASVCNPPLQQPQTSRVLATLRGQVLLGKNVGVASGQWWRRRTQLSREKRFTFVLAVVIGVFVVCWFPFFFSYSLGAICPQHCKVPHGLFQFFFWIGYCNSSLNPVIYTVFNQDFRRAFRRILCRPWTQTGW
# In short: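 Compounds screened first at 25 uM in duplicate, with actives followed up in concentration-response; specific radioligand displacement from hybrid neuroglioma/blastoma cell membrane preparations measured by filter scintillation counting after 1 h, normalized to DMSO.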
# [15] = biological target: rat Somatostatin Receptor (SST), Sstr1 (gene 25033) (UniProt P28646); assay: NVS_GPCR_rSST: NovaScreen (NVS) G Protein-Coupled Receptor Assay for rat Somatostatin Receptor (SST) (AID 2283314)
# Sequence of rat Somatostatin Receptor (SST), Sstr1 (gene 25033) (P28646 whole entry, looked up): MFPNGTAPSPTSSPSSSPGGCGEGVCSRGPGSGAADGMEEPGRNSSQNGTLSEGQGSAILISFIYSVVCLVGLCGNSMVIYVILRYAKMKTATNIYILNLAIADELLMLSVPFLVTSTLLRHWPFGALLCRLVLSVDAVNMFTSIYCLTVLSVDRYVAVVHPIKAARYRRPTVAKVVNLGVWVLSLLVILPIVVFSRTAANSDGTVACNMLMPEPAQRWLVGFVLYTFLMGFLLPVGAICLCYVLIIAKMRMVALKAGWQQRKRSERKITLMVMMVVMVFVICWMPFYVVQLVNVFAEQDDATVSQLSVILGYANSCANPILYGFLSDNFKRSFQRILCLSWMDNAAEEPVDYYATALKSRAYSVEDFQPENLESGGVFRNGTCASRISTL
# In short: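 Single-concentration duplicate screen (25 uM), then concentration-response up to 50 uM for chemicals passing a threshold such as 30% inhibition. Membranes came from rat forebrain. Binding was measured 1 h post-dose by filter radiodetection and scintillation, relative to DMSO.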
# [16] = biological target: rat Corticotropin Releasing Factor Receptor (CRF), Crhr1 (gene 58959) (UniProt P35353); assay: NVS_GPCR_rCRF: NovaScreen (NVS) G Protein-Coupled Receptor Assay for rat Corticotropin Releasing Factor Receptor (CRF) (AID 2283300)
# Sequence of rat Corticotropin Releasing Factor Receptor (CRF), Crhr1 (gene 58959) (P35353 whole entry, looked up): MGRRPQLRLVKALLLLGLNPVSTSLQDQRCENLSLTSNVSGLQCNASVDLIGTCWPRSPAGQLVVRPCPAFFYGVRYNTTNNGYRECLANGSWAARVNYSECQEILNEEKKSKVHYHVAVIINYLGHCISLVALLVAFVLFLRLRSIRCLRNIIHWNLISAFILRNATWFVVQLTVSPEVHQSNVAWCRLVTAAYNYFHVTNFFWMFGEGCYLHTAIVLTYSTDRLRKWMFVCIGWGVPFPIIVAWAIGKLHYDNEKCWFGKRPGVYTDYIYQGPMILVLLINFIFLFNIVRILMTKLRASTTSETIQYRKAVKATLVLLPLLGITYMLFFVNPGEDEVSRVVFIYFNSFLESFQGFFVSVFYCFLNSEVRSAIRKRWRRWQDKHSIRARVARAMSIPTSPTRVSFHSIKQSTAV
# In short: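 Single-concentration (25 uM, duplicate) radioligand binding on rat cortical membrane preparations, counted by scintillation after 2 h. Activity scored as signal loss relative to DMSO negative control.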
# [17] = biological target: rat Gamma-Aminobutyric Acid Type B Receptor (GABBR), Gabbr1 (gene 81657) (UniProt Q9Z0U4); assay: NVS_GPCR_rGABBR: NovaScreen (NVS) G Protein-Coupled Receptor Assay for rat Gamma-Aminobutyric Acid Type B Receptor (GABBR) (AID 2283301)
# Sequence of rat Gamma-Aminobutyric Acid Type B Receptor (GABBR), Gabbr1 (gene 81657) (Q9Z0U4 whole entry, looked up): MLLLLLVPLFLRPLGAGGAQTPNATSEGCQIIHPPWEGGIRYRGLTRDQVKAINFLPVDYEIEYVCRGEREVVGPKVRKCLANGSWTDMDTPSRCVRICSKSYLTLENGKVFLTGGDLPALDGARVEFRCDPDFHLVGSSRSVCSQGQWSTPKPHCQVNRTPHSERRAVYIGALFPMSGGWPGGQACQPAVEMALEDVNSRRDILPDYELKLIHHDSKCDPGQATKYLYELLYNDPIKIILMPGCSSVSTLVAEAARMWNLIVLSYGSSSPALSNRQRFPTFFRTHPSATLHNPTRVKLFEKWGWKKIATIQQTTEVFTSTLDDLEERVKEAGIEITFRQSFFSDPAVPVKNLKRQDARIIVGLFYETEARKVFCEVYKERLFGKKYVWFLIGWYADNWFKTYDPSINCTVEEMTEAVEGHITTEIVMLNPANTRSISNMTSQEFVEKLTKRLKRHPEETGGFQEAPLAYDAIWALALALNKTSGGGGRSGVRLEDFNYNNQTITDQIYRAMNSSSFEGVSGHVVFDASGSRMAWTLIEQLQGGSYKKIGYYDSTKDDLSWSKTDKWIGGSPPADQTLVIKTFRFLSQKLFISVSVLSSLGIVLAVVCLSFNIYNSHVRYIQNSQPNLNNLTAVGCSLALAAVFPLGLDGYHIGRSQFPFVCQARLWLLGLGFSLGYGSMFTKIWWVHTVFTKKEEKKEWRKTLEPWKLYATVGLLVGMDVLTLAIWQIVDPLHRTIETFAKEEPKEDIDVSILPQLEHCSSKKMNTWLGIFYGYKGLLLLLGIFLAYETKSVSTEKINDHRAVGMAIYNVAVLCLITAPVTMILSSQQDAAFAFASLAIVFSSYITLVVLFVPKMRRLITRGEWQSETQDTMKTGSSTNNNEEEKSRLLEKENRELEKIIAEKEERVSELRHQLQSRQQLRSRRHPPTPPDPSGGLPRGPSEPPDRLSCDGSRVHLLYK
# In short: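 Rat cortical membrane preparation, competitive radioligand binding for 1 h with filtration and scintillation readout. Actives from duplicate single-point 25 uM screening proceeded to concentration series with 50 uM top concentration.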
# [18] = biological target: rat Neurotensin Receptor (NTS), Ntsr1 (gene 366274) (UniProt P20789); assay: NVS_GPCR_rNTS: NovaScreen (NVS) G Protein-Coupled Receptor Assay for rat Neurotensin Receptor (NTS) (AID 2283308)
# In short: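 Single-point duplicates at 25 uM, then concentration series to 50 uM max for hits, measured radioligand displacement on rat forebrain membrane preparations. Bound label counted by filtration scintillation at 1 h; signal loss relative to DMSO fitted.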
compound,measurement,setting,value
CCOP(=S)(OCC)Oc1ccc([N+](=O)[O-])cc1,outcome,[1],inactive
CCOC(=O)COc1cc(-c2nn(C)c(OC(F)F)c2Cl)c(F)cc1Cl,outcome,[2],inactive
CSC1=N[C@@](C)(c2ccccc2)C(=O)N1Nc1ccccc1,outcome,[3],inactive
same,outcome,[4],inactive
Cc1ccn2nc(S(=O)(=O)Nc3c(F)cccc3F)nc2n1,outcome,[5],inactive
CSc1nnc(C(C)(C)C)c(=O)n1N,outcome,[6],inactive
CN(C)C(=O)Nc1cccc(C(F)(F)F)c1,outcome,[7],inactive
CC[C@H](C)[C@H]1O[C@]2(C=C[C@@H]1C)C[C@@H]1C[C@@H](C/C=C(\C)[C@@H](O[C@H]3C[C@H](OC)[C@@H](O[C@H]4C[C@H](OC)[C@@H](NC)[C@H](C)O4)[C@H](C)O3)[C@@H](C)/C=C/C=C3\CO[C@@H]4[C@H](O)C(C)=C[C@@H](C(=O)O1)[C@]34O)O2,AC50,[8],15.4 µM (active)
same,AC50,[9],21.4 µM (active)
same,AC50,[10],33.1 µM (active)
same,outcome,[11],inactive
same,AC50,[12],11.5 µM (active)
same,AC50,[13],12.7 µM (active)
same,AC50,[14],34.8 µM (active)
same,AC50,[4],30.6 µM (active)
same,AC50,[15],2.49 µM (active)
Cc1cc(C2CC2)nc(Nc2ccccc2)n1,outcome,[16],inactive
same,outcome,[17],inactive
CSc1nc(NC(C)C)nc(NC(C)C)n1,outcome,[9],inactive
S=C1NCCN1,outcome,[12],inactive
same,outcome,[18],inactive
same,outcome,[6],inactive
